# Test results published in PubChem BioAssay AID1159580 (chemical genetic matrix, 2015).
# Among all 5,500 compounds or so, about 2,000 (36%) were called active. Not shown: some 18% with an inconclusive outcome. The list shows a part of the results. Unmarked numbers belong to inactive results. No stated cut-off is given here; in the data, active means normalized growth mostly below about 0.91 (no sharp cut-off); inconclusive means no clear call, values can overlap the other calls; inactive means mostly above about 0.92.
# Experiment: chemical genetic growth profiling, strain panel (AID 1159580);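 further: tested at 20 µM; growth read once vehicle control cultures reached saturation at 30 °C; 1 = growth at the plate median or of vehicle wells; lower values mean less growth of the strain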
# Details: growth OD
# [1] = S. cerevisiae deletion strains, locus YHR030C, strain SLT2, hits give low values
# [2] = S. cerevisiae deletion strains, locus YHR079C, strain IRE1, hits give low values
# [3] = S. cerevisiae deletion strains, locus YJL095W, strain BCK1, hits give low values
# [4] = S. cerevisiae deletion strains, locus YJR066W, strain TOR1, hits give low values
# [5] = S. cerevisiae deletion strains, locus YLR113W, strain HOG1, hits give low values
# [6] = S. cerevisiae deletion strains, locus YNL183C, strain NPR1, hits give low values
# [7] = S. cerevisiae deletion strains, locus YOR231W, strain MKK1, hits give low values
# [8] = S. cerevisiae deletion strains, locus YPL256C, strain CLN2, hits give low values
# [9] = S. cerevisiae deletion strains, locus YDR150W, strain NUM1, hits give low values
# [10] = S. cerevisiae deletion strains, locus YGR229C, strain SMI1, hits give low values
# [11] = S. cerevisiae deletion strains, locus YPL055C, strain LGE1, hits give low values
# [12] = S. cerevisiae deletion strains, locus YPL241C, strain CIN2, hits give low values
# [13] = S. cerevisiae deletion strains, locus YDL101C, strain DUN1, hits give low values
structure (smiles),measurement,setting,value
COC(=O)C(c1ccccc1)C1CCCCN1 (stereo unspecified),normalized growth,[1],0.978
same,normalized growth,[2],0.975
same,normalized growth,[3],0.974
same,normalized growth,[4],0.934
same,normalized growth,[5],0.95
same,normalized growth,[6],0.891
same,normalized growth,[7],0.971
same,normalized growth,[8],0.972
O=C(NCCNCC(O)COc1ccc(O)cc1)N1CCOCC1 (stereo unspecified),normalized growth,"S. cerevisiae deletion strains, locus YAL040C, strain CLN3, hits give low values",0.976
same,normalized growth,"S. cerevisiae deletion strains, locus YCL061C, strain MRC1 (second series), hits give low values",1
same,normalized growth,[9],0.993
same,normalized growth,"S. cerevisiae deletion strains, locus YDR363W, strain ESC2, hits give low values",1.01
same,normalized growth,"S. cerevisiae deletion strains, locus YER002W, strain NOP16, hits give low values",1.02
same,normalized growth,[10],1.02
same,normalized growth,"S. cerevisiae deletion strains, locus YMR307W, strain GAS1, hits give low values",0.997
same,normalized growth,"S. cerevisiae deletion strains, locus YNL128W, strain TEP1, hits give low values",0.998
same,normalized growth,"S. cerevisiae deletion strains, locus YNL175C, strain NOP13, hits give low values",0.998
same,normalized growth,"S. cerevisiae deletion strains, locus YNL197C, strain WHI3, hits give low values",0.993
same,normalized growth,"S. cerevisiae deletion strains, locus YNL224C, strain SQS1, hits give low values",0.997
same,normalized growth,"S. cerevisiae deletion strains, locus YOR083W, strain WHI5 (second series), hits give low values",1.01
same,normalized growth,[11],1.02
same,normalized growth,[12],1
Cc1ccc(OS(=O)(=O)c2ccc(Cl)cc2)c([N+](=O)[O-])n1,normalized growth,"S. cerevisiae deletion strains, locus YAL013W, strain DEP1, hits give low values",0.965
same,normalized growth,"S. cerevisiae deletion strains, locus YBR229C, strain ROT2, hits give low values",0.987
same,normalized growth,[13],0.932
same,normalized growth,"S. cerevisiae deletion strains, locus YDL134C, strain PPH21, hits give low values",0.968
same,normalized growth,[9],0.833
same,normalized growth,"S. cerevisiae deletion strains, locus YEL061C, strain CIN8, hits give low values",0.964
same,normalized growth,"S. cerevisiae deletion strains, locus YGR078C, strain PAC10, hits give low values",0.931
same,normalized growth,[10],0.978
same,normalized growth,[1],0.775
same,normalized growth,"S. cerevisiae deletion strains, locus YHR087W, strain rtc3, hits give low values",0.975
same,normalized growth,"S. cerevisiae deletion strains, locus YJR043C, strain POL32, hits give low values",0.945
same,normalized growth,"S. cerevisiae deletion strains, locus YJR075W, strain HOC1, hits give low values",0.917
same,normalized growth,"S. cerevisiae deletion strains, locus YKL190W, strain CNB1, hits give low values",0.968
same,normalized growth,"S. cerevisiae deletion strains, locus YLR039C, strain RIC1, hits give low values",0.895
same,normalized growth,"S. cerevisiae deletion strains, locus YLR058C, strain SHM2 (second series), hits give low values",0.988
same,normalized growth,"S. cerevisiae deletion strains, locus YLR085C, strain ARP6, hits give low values",0.875
same,normalized growth,"S. cerevisiae deletion strains, locus YLR262C, strain YPT6, hits give low values",0.908
same,normalized growth,"S. cerevisiae deletion strains, locus YML094W, strain GIM5, hits give low values",0.953
same,normalized growth,"S. cerevisiae deletion strains, locus YMR219W, strain ESC1, hits give low values",0.973
same,normalized growth,"S. cerevisiae deletion strains, locus YMR263W, strain SAP30, hits give low values",0.95
same,normalized growth,"S. cerevisiae deletion strains, locus YNL153C, strain GIM3, hits give low values",0.936
same,normalized growth,"S. cerevisiae deletion strains, locus YNL298W, strain CLA4 (second series), hits give low values",0.915
same,normalized growth,"S. cerevisiae deletion strains, locus YNL322C, strain KRE1, hits give low values",0.976
same,normalized growth,"S. cerevisiae deletion strains, locus YNR030W, strain Alg12, hits give low values",0.943
same,normalized growth,[11],0.962
same,normalized growth,[12],0.943
same,normalized growth,"S. cerevisiae deletion strains, locus YPR135W, strain CTF4, hits give low values",0.877
same,normalized growth,"S. cerevisiae strains, strain wild type, hits give low values",0.949
Cc1ccc(OS(=O)(=O)c2c(Cl)sc(Cl)c2Br)c([N+](=O)[O-])n1,normalized growth,"S. cerevisiae deletion strains, locus YAR019C, strain CDC15, hits give low values",0.964
same,normalized growth,"S. cerevisiae deletion strains, locus YBL105C, strain PKC1, hits give low values",0.964
same,normalized growth,"S. cerevisiae deletion strains, locus YBR135W, strain CKS1, hits give low values",0.968
same,normalized growth,"S. cerevisiae deletion strains, locus YBR136W, strain MEC1, hits give low values",0.967
same,normalized growth,"S. cerevisiae deletion strains, locus YBR160W, strain CDC28, hits give low values",0.963
same,normalized growth,"S. cerevisiae deletion strains, locus YDL017W, strain CDC7, hits give low values",0.957
same,normalized growth,"S. cerevisiae deletion strains, locus YDL028C, strain MPS1, hits give low values",0.972
same,normalized growth,[13],0.956
same,normalized growth,"S. cerevisiae deletion strains, locus YDL108W, strain KIN28, hits give low values",0.965
same,normalized growth,"S. cerevisiae deletion strains, locus YDL132W, strain cdc53, hits give low values",0.961
same,normalized growth,"S. cerevisiae deletion strains, locus YDL214C, strain PRR2, hits give low values",0.962
same,normalized growth,"S. cerevisiae deletion strains, locus YDR052C, strain DBF4, hits give low values",0.968
same,normalized growth,"S. cerevisiae deletion strains, locus YDR054C, strain cdc34, hits give low values",0.956
same,normalized growth,"S. cerevisiae deletion strains, locus YDR226W, strain ADK1, hits give low values",0.953
same,normalized growth,"S. cerevisiae deletion strains, locus YDR477W, strain SNF1, hits give low values",0.97
same,normalized growth,"S. cerevisiae deletion strains, locus YER123W, strain YCK3, hits give low values",0.952
same,normalized growth,"S. cerevisiae deletion strains, locus YER133W, strain GLC7, hits give low values",0.975
same,normalized growth,"S. cerevisiae deletion strains, locus YFL009W, strain cdc4, hits give low values",0.961
same,normalized growth,"S. cerevisiae deletion strains, locus YFL029C, strain CAK1, hits give low values",0.96
same,normalized growth,"S. cerevisiae deletion strains, locus YFR003C, strain YPI1, hits give low values",0.961
same,normalized growth,"S. cerevisiae deletion strains, locus YFR019W, strain FAB1, hits give low values",0.98
same,normalized growth,"S. cerevisiae deletion strains, locus YFR028C, strain CDC14, hits give low values",0.965
same,normalized growth,"S. cerevisiae deletion strains, locus YGR040W, strain KSS1, hits give low values",0.972
same,normalized growth,"S. cerevisiae deletion strains, locus YGR052W, strain FMP48, hits give low values",1
same,normalized growth,"S. cerevisiae deletion strains, locus YGR092W, strain DBF2, hits give low values",0.951
same,normalized growth,[1],0.961
same,normalized growth,[2],0.929
same,normalized growth,"S. cerevisiae deletion strains, locus YHR082C, strain KSP1, hits give low values",1.07
same,normalized growth,"S. cerevisiae deletion strains, locus YHR205W, strain SCH9, hits give low values",0.953
same,normalized growth,"S. cerevisiae deletion strains, locus YIL147C, strain SLN1, hits give low values",0.966
same,normalized growth,[3],0.968
same,normalized growth,"S. cerevisiae deletion strains, locus YJL128C, strain PBS2, hits give low values",0.909
same,normalized growth,"S. cerevisiae deletion strains, locus YJL157C, strain FAR1, hits give low values",0.96
same,normalized growth,"S. cerevisiae deletion strains, locus YJR016C, strain ILV3, hits give low values",0.965
same,normalized growth,"S. cerevisiae deletion strains, locus YJR066W, strain TOR1 (second series), hits give low values",0.956
same,normalized growth,[4],1.02
same,normalized growth,"S. cerevisiae deletion strains, locus YKL048C, strain ELM1, hits give low values",0.965
same,normalized growth,"S. cerevisiae deletion strains, locus YKL067W, strain YNK1, hits give low values",0.959
same,normalized growth,"S. cerevisiae deletion strains, locus YKL101W, strain HSL1, hits give low values",0.979
same,normalized growth,"S. cerevisiae deletion strains, locus YKL193C, strain SDS22, hits give low values",0.963
same,normalized growth,"S. cerevisiae deletion strains, locus YKL203C, strain TOR2, hits give low values",0.991
same,normalized growth,[5],0.818 (active)
same,normalized growth,"S. cerevisiae deletion strains, locus YLR133W, strain CKI1, hits give low values",0.968
same,normalized growth,"S. cerevisiae deletion strains, locus YLR403W, strain SFP1, hits give low values",0.967
same,normalized growth,"S. cerevisiae deletion strains, locus YML070W, strain DAK1, hits give low values",0.959
same,normalized growth,"S. cerevisiae deletion strains, locus YMR001C, strain CDC5, hits give low values",0.957
same,normalized growth,"S. cerevisiae deletion strains, locus YMR205C, strain PFK2 (second series), hits give low values",0.971
same,normalized growth,"S. cerevisiae deletion strains, locus YMR277W, strain FCP1, hits give low values",0.961
same,normalized growth,"S. cerevisiae deletion strains, locus YNL006W, strain LST8, hits give low values",0.962
same,normalized growth,"S. cerevisiae deletion strains, locus YNL020C, strain ARK1, hits give low values",0.971
same,normalized growth,"S. cerevisiae deletion strains, locus YNL161W, strain CBK1, hits give low values",0.968
same,normalized growth,[6],1.01
same,normalized growth,"S. cerevisiae deletion strains, locus YNL207W, strain RIO2, hits give low values",0.955
same,normalized growth,"S. cerevisiae deletion strains, locus YNL222W, strain SSU72, hits give low values",0.971
same,normalized growth,"S. cerevisiae deletion strains, locus YNL307C, strain MCK1 (second series), hits give low values",0.965
same,normalized growth,"S. cerevisiae deletion strains, locus YOL078W, strain AVO1, hits give low values",0.967
same,normalized growth,"S. cerevisiae deletion strains, locus YOL136C, strain PFK27, hits give low values",0.957
same,normalized growth,"S. cerevisiae deletion strains, locus YOR061W, strain CKA2, hits give low values",0.962
same,normalized growth,"S. cerevisiae deletion strains, locus YOR119C, strain RIO1, hits give low values",1.04
same,normalized growth,[7],0.942
same,normalized growth,"S. cerevisiae deletion strains, locus YOR329C, strain SCD5, hits give low values",0.959
same,normalized growth,"S. cerevisiae deletion strains, locus YPL031C, strain PHO85, hits give low values",0.959
same,normalized growth,"S. cerevisiae deletion strains, locus YPL153C, strain RAD53, hits give low values",0.963
same,normalized growth,"S. cerevisiae deletion strains, locus YPL204W, strain HRR25, hits give low values",0.978
same,normalized growth,"S. cerevisiae deletion strains, locus YPL209C, strain IPL1, hits give low values",0.963
same,normalized growth,[8],0.92
same,normalized growth,"S. cerevisiae deletion strains, locus YPR025C, strain CCL1, hits give low values",0.964
same,normalized growth,"S. cerevisiae deletion strains, locus YPR106W, strain ISR1, hits give low values",0.961
same,normalized growth,"S. cerevisiae deletion strains, locus YPR111W, strain DBF20, hits give low values",0.948
same,normalized growth,"S. cerevisiae deletion strains, strain NNK1, hits give low values",0.956
same,normalized growth,"S. cerevisiae deletion strains, strain TSCII, hits give low values",0.957
